Shown is part of a subset that was picked to be rich in hits.
Dicer inh – human Dicer pre-microRNA cleavage inhibition. Q9UPY3. cat-ELCCA pre-miR-21 Dicer processing, chemiluminescence; active compounds read high. z-score at 25 µM. 47,000 compounds, 6% hits. AID 1347074; in the data active = z-score above about 3, passing the limit was not always enough;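 also: plate controls were vehicle for no effect and no enzyme for full effect; higher signal means more uncleaved substrate so more Dicer inhibition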
The depositor's hits bear a star; ! = not active in a repeat.

SMILES	Dicer inh
c1ccc(-c2nc(NCCCN3CCOCC3)c3ccccc3n2)cc1	2
C=CCN1C(=O)C2(/C(=C(/O)c3ccc(F)cc3)C(=O)C(=O)N2CCN(C)C)c2ccccc21 (stereo not given)	3.9*
CCOC(=O)c1ccc(N2C(=O)CC(SCC(=O)Nc3ccc(F)cc3)C2=O)cc1 (stereo not given)	-1.2
CCCCCCCNC1CC(=O)N(c2ccc(F)cc2)C1=O (stereo not given)	3.9*
CCOC(=O)C1=C(C)NC2=C(C(=O)CC(C)(C)C2)C1c1ccc(OC(C)=O)cc1 (stereo not given)	6.8*
Cc1ccc(/C(O)=C2\C(=O)C(=O)N(Cc3cccnc3)C2c2ccc(C)cc2)cc1 (stereo not given)	0.91
CC(C)(C)OC(=O)N[C@@H](CC(N)=O)C(=O)OCc1ccc(CC(=O)O)cc1	-1.6
CC(C)(C)NNC(=S)Nc1cccc(C(F)(F)F)c1	2.4
CN1C(=O)CC(NCc2ccc(S(N)(=O)=O)cc2)C1=O (stereo not given)	3.2*
CC(CN1CCN(Cc2ccccc2)CC1)N(C(=O)c1ccoc1)c1ccccn1 (stereo not given)	1.5
FC(F)(F)c1ccc(-c2nc(=S)[nH][nH]2)cc1	-0.04
COc1ccc(NC(=O)Nc2cccc(Cl)c2Cl)c(OC)n1	-0.73
COc1ccc(-c2nnc(Nc3ccc4c(c3)ncn4C)c3ccccc23)cc1	2.6
Cc1nc2ccc(C(F)(F)F)cc2nc1C	3.5*
O=C(CSc1nnnn1-c1ccccc1)Nc1cccc(F)c1	0.09
Nc1sc2c(c1C(=O)c1ccc(Cl)cc1)CCN(Cc1ccccc1)C2	-1.2
CC1(C)CC(=O)C(C(C2=C(O)CC(C)(C)CC2=O)c2cccc(O)c2O)C(=O)C1 (stereo not given)	4.3*
CC(C)NC(=S)/N=C(\N)Nc1ccc(Cl)c(Cl)c1	-0.56
CC(=O)NC(Nc1ccccc1C(F)(F)F)(C(F)(F)F)C(F)(F)F	-1.2
CC(=O)Oc1ccc2c(=O)oc(COc3ccc(C)c(C)c3)nc2c1	1.1
CCc1nnc(NC(=O)CSc2nnnn2-c2ccccc2)s1	1.8
CCOCCOC(=O)C1=C(C)NC2=C(C(=O)CC(c3cccs3)C2)C1c1ccc(F)cc1 (stereo not given)	0.73
Cc1ccccc1Cn1c(NCC2CCCO2)nc2c1c(=O)n(C)c(=O)n2C (stereo not given)	1.7
COc1ccc(-c2cn3ccccc3n2)cc1Br	1.1
O=S(=O)(c1ccc(-c2noc(-c3ccccc3)n2)cc1)N1CCOCC1	3.3*
SMILES	Dicer inh
COc1ccc(C(c2ccc(N(C)C)cc2)c2ccc(N(C)C)cc2)c(C)c1C	3.2*
O=C(Nc1ccc2oc(-c3ccccc3F)nc2c1)c1ccc([N+](=O)[O-])o1	32
O=C(NCC1NCCc2ccccc21)C1CCCCC1 (stereo not given)	1.5
Cc1ccc(-n2nc(C(=O)O)c(C)c(C#N)c2=O)cc1C	-0.44
O=C(NCc1ccccc1)N/N=C/c1cccs1	1.4
C#CCOC(=O)Nc1ccc(Cl)cc1Cl	0.82
CCc1ccc(-c2csc(Nc3ccc(S(N)(=O)=O)cc3)n2)cc1	7.5
COc1ccc(C(O)(c2ccccc2)c2ccccc2)cc1	1.9
Cc1cc(C)c2c(n1)CC(C)(C)CC2=O	-2.2
CCCc1cc(=O)[nH]c(SCc2ccc(Cl)cc2Cl)n1	-3.8
COc1ccccc1Nc1nc2nonc2nc1Nc1cccc(Br)c1	1.6
CCOC(=O)Nc1ccc2c(c1)N(C(=O)N1CCN(C)CC1)c1ccccc1CC2	1.2
COCCn1c2c(c(=O)[nH]c1=O)C(c1ccc(F)cc1)C1=C(N2)c2ccccc2C1=O (stereo not given)	-0.43
CCC(C)Cn1c(C)c2c(=O)n(-c3nc4ccccc4s3)[nH]c2cc1=O (stereo not given)	0.75
Cc1cc(C)c(C#N)c(Nc2ccc(F)cc2)n1	-0.61
Nc1ncnc2nc(SCc3ccc(Cl)cc3)[nH]c12	-0.96
S=C(NCc1ccccc1Cl)Nc1cc(Cl)c(Cl)cc1Cl	1.4
CC(=O)/C(N=Nc1ccc(C)cc1[N+](=O)[O-])=C(\C)O	3.2*
CCOc1cc(C)c(S(=O)(=O)Nc2ccccn2)cc1C	-0.11
CCOC(=O)c1sc(SC)c2c1CCCC21SCCS1	-0.39
CCOC(=O)C1=NOC2C(=O)N(c3ccc(OC)cc3)C(=O)C12 (stereo not given)	-0.1
CCSCCOC(=O)C1=C(C)NC2=C(C(=O)CC(c3cccs3)C2)C1c1ccc(O)c(OC)c1 (stereo not given)	5.4*
CS(=O)(=O)c1scc(-c2cccc(C(F)(F)F)c2)c1C#N	-0.57
COc1ccc(OC)c(C2N=C(N)Nc3nc4ccccc4n32)c1 (stereo not given)	-1.2
CCSc1sc(C(=O)OC)c2c1/C(=N/O)CC(C)(C)C2	2.5
SMILES	Dicer inh
Cc1cc(Br)c(NC(=S)NNc2ccccc2)c(Br)c1	3.9
CCOc1ccc(-n2nc3ccc(N)cc3n2)cc1	-3.8
Cc1ccc(O)c(-c2cc(C(F)(F)F)[nH]n2)c1	4.1*
Clc1cccc(Sc2ccc(-c3ccccn3)s2)c1	-0.72
COc1ccc(/C=C2N=C(/C=C/c3ccccc3)OC/2=O)cc1	4.4*
CSC(=Nc1cc(C(F)(F)F)cc(C(F)(F)F)c1)N1CCCC1	1.5
Cc1ccc(C(=O)CC(=O)c2ccc(Cl)cc2)c(O)c1	4.4*
COc1ccccc1C(=O)Oc1ccc2oc(=O)sc2c1	2.2
O=C(O)CCC(=O)N1N=C(c2ccc(Cl)cc2)CC1c1cccs1 (stereo not given)	2.4
O=C(Nc1ccc(OCc2ccccc2)cc1)N1CCN(Cc2ccc3c(c2)OCO3)CC1	-1.3
COc1cccc(C2Nc3ccccc3NC3=C2C(=O)CC(c2cccs2)C3)c1 (stereo not given)	3.4*
N#C/C(=C\c1cccn1-c1ccc(Cl)cc1)C(=O)O	0.92
Cc1nc2nc(C(F)(F)F)[nH]n2c(=O)c1Cc1cccc(Cl)c1	-0.57
CC(C)CSc1nc(O)cc(=O)[nH]1	-2.9
CCCCOc1ccc(C2c3c(oc4ccccc4c3=O)C(=O)N2c2nncs2)cc1OCC (stereo not given)	-0.3
CCOc1cccc(C2C3=C(Nc4c2c(=O)[nH]c(=O)n4C)c2ccccc2C3=O)c1 (stereo not given)	-2.3
O=C1Sc2ccc(S(=O)(=O)Nc3cccc(Cl)c3)c3cccc1c23	2.4
CN(C)/C=N/C(=S)Nc1cccc(F)c1	-1.1
O=C1OC(/C=C/c2ccccc2)=NC/1=C/c1cccc2ccccc12	3.5*
S=C1SCN(C2CCCCC2)CN1C1CCCCC1	2.4
COc1ccc(-c2nc3ccccc3o2)cc1N	4.3*
CNC(=S)NNC(=O)CSc1c(C)[nH]c2ccccc12	-0.53
CC(CN1c2ccccc2Sc2ccccc21)N(C)C (stereo not given)	3.8*!
CCOC(=O)C1=C(C)NC2=C(C(=O)CC(C)(C)C2)C1c1ccc(OC)cc1 (stereo not given)	-1.1
OCc1nc2ccccc2n1Cc1ccccc1Cl	-0.29
SMILES	Dicer inh
CC1(C)CC(=O)C2=C(C1)NC1=C(C(=O)c3ccccc31)C2c1cccc(O)c1 (stereo not given)	2.5
Cc1ccc(/C=N/NC(=O)Cn2nc3n(c2=O)-c2ccccc2SC3)o1	1.3
CCOc1cc(C2c3c(oc4ccc(F)cc4c3=O)C(=O)N2Cc2ccc(C)cc2)ccc1O (stereo not given)	1.7
CCOC(=O)Cn1c(-c2ccccn2)nc2ccccc21	-0.59
CCCc1c(Cc2c(F)cccc2Cl)c(=O)oc2cc(O)ccc12	1.4
COc1ccc(Nc2nc(Cl)nc(Nc3ccc(OC)cc3)n2)cc1	-0.67
CCOC(=O)N(/N=C/c1sc2ccccc2c1C)SC(Cl)(Cl)Cl	-1.2
CCN(CC)CCn1c(C)nc2ccccc21	-0.35
O=C1CCC(=O)N1CC(=O)N1c2ccccc2Sc2ccccc21	-0.22
CCC(Sc1nc(C)cc(C)n1)C(=O)Nc1nnc(C)s1 (stereo not given)	1.4
CCOC(=O)c1c(C)n(C)c2ccc(O)cc12	1.5
CCc1ccc(S(=O)(=O)N(C(=O)c2cccnc2)c2ccc3oc(=O)sc3c2)cc1	6.2*
O=C(O)c1ccc(Nc2nc(-c3cccnc3)cs2)cc1	6.6*
COc1ccc(OC)c(CNc2nc3ccccc3n2CCN2CCCCC2)c1	3.8*
O=C(Nc1ccc2nc(CN3CCOCC3)[nH]c2c1)c1ccco1	0.1
Cc1ccc(-c2noc(CN3CCN(c4ccccn4)CC3)n2)cc1	0.56
COc1ccc(OC)c(S(=O)(=O)N(C(=O)c2cccnc2)c2ccc3oc(=O)sc3c2)c1	1.4
CN(C)/C=C1\SCc2ccccc2C1=O	-1.5

Screening data deposited in PubChem by Center for Chemical Genomics, University of Michigan.
